# Laboratory results reported in PMC7862700, “An all-to-all approach to the identification of sequence-specific readers for epigenetic DNA modifications on cytosine”.
# Legend:
# Assay in all cases: DAPPL (digital affinity profiling via proximity ligation, sequencing); 10 mM Tris-HCl pH 7.5, 50 mM NaCl, 1 mM DTT, 4% glycerol, room temperature, 30 min; GST-TFs on glutathione beads, 16-mer random dsDNA library, 0.1% formaldehyde crosslink after washing; high values mean tight binding
# FLI1 = target: T1, FLI1 (Homo sapiens, UniProt Q01543 1-452); conditions: protein: recombinant; tags: N-terminal GST; dsDNA, one strand shown
# T1 sequence: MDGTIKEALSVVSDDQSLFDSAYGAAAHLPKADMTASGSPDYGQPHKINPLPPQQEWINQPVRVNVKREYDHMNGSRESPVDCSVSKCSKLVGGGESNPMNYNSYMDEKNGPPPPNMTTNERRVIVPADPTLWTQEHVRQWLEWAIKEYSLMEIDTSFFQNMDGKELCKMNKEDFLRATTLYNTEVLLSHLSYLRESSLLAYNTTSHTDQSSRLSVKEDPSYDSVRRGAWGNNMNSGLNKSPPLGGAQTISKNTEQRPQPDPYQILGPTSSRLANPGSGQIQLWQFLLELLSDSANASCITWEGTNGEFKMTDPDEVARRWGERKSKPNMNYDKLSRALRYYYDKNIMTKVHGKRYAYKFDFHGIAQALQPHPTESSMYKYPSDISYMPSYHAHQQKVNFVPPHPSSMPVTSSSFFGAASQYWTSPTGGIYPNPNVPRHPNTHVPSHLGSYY
# Outline: (§1)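 Yeast served to express human transcription factors as GST fusions, which were then captured on glutathione beads and labelled with DNA barcodes. Pooled with a tag-only sample, they were incubated with 200 nmole of a 16-mer random double-stranded DNA library for 30 min at room temperature in Tris/NaCl/DTT/glycerol buffer, washed, crosslinked with 0.1% formaldehyde, ligated by proximity, amplified by PCR and sequenced. Dividing each hexamer's read frequency for a factor by its frequency for the tag-only sample gives the binding signal.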
# ELK1 = target: T2, ELK1 (Homo sapiens, UniProt P19419 1-428); conditions: protein: recombinant; tags: N-terminal GST; dsDNA, one strand shown
# T2 sequence: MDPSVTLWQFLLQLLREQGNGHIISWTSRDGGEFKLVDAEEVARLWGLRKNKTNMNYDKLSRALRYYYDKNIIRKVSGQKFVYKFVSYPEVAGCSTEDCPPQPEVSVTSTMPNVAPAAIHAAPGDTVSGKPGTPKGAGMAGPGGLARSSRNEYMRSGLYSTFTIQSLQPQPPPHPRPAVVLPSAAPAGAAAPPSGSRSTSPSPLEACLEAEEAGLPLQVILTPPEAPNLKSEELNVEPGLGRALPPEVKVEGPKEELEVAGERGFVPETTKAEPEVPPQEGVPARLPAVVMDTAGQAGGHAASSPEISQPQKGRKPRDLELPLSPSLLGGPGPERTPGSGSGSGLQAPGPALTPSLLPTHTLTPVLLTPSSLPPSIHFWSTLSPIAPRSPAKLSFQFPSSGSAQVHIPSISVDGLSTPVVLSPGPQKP
# Outline: as §1
# GABPA = target: T3, GABPA (Homo sapiens, UniProt Q06546 1-454); conditions: protein: recombinant; tags: N-terminal GST; dsDNA, one strand shown
# T3 sequence: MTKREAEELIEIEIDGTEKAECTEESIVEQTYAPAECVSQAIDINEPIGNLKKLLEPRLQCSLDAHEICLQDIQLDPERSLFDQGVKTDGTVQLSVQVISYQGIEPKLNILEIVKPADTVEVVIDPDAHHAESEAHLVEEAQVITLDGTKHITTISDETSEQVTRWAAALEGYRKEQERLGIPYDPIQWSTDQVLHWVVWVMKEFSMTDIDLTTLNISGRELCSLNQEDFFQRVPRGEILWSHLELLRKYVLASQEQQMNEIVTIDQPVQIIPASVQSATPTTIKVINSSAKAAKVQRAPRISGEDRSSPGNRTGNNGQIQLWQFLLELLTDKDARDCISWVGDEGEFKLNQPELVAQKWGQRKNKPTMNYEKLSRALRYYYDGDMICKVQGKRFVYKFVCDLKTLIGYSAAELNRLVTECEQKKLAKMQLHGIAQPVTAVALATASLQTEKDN
# Outline: as §1
# ERG = target: T4, ERG (Homo sapiens, UniProt P11308 1-479); conditions: protein: recombinant; tags: N-terminal GST; dsDNA, one strand shown
# T4 sequence: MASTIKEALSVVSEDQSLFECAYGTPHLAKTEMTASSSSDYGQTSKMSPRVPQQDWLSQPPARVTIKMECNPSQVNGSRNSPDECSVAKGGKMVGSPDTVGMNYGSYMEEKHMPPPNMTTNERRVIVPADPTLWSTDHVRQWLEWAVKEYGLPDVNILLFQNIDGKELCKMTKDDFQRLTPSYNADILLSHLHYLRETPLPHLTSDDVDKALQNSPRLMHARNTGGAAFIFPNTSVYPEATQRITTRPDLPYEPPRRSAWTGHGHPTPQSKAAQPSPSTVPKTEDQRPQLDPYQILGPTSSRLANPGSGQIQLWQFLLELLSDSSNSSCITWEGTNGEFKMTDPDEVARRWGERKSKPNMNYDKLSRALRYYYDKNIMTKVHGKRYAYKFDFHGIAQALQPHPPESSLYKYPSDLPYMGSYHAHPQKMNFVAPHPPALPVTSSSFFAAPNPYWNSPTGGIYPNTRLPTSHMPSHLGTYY
# Outline: as §1
# ELF1 = ELF1 (Homo sapiens, UniProt P32519 1-619); conditions: protein: recombinant; tags: N-terminal GST; dsDNA, one strand shown
# Outline: as §1
# EHF = target: T5, EHF (Homo sapiens, UniProt Q9NZC4 1-300); conditions: protein: recombinant; tags: N-terminal GST; dsDNA, one strand shown
# T5 sequence: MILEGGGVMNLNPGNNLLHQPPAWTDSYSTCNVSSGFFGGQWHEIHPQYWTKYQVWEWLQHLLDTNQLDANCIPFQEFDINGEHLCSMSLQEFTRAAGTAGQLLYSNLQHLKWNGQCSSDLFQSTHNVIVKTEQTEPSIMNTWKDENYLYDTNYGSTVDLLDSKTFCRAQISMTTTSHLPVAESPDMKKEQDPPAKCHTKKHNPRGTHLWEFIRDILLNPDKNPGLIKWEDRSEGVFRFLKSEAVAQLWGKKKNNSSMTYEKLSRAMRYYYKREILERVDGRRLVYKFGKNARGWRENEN
# Outline: as §1
# SPI1 = SPI1 (Homo sapiens, UniProt P17947 1-270); conditions: protein: recombinant; tags: N-terminal GST; dsDNA, one strand shown
# Outline: as §1
# SPIB = SPIB (Homo sapiens, UniProt Q01892 1-262); conditions: protein: recombinant; tags: N-terminal GST; dsDNA, one strand shown
# Outline: as §1
# ELK3 = target: T6, ELK3 (Homo sapiens, UniProt P41970 1-407); conditions: protein: recombinant; tags: N-terminal GST; dsDNA, one strand shown
# T6 sequence: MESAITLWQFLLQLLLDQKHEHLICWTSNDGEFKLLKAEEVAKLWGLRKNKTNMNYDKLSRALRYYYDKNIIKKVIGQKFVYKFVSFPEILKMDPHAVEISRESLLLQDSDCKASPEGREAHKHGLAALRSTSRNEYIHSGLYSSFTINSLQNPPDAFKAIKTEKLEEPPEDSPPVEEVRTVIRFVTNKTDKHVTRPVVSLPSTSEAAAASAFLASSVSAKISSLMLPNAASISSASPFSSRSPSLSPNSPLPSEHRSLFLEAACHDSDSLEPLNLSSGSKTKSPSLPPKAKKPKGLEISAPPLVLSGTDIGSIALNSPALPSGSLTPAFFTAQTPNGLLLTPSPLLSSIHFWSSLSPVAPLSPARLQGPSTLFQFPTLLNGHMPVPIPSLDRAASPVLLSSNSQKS
# Outline: as §1
# FEV = target: T7, FEV (Homo sapiens, UniProt Q99581 1-238); conditions: protein: recombinant; tags: N-terminal GST; dsDNA, one strand shown
# T7 sequence: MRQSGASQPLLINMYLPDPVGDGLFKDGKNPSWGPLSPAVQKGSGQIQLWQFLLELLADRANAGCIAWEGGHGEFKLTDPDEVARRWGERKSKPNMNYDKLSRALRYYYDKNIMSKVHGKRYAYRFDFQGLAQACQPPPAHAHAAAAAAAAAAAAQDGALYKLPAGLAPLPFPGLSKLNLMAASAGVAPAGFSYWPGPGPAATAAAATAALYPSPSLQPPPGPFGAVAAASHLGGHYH
# Outline: as §1
# ETV5 = ETV5 (Homo sapiens, UniProt P41161 1-510); conditions: protein: recombinant; tags: N-terminal GST; dsDNA, one strand shown
# Outline: as §1
# HSF1 = HSF1 (Homo sapiens, UniProt Q00613 1-529); conditions: protein: recombinant; tags: N-terminal GST; chain copies: 3; dsDNA, one strand shown
# Outline: as §1
# SPIC = target: T8, SPIC (Homo sapiens, UniProt Q8N5J4 1-248); conditions: protein: recombinant; tags: N-terminal GST; dsDNA, one strand shown
# T8 sequence: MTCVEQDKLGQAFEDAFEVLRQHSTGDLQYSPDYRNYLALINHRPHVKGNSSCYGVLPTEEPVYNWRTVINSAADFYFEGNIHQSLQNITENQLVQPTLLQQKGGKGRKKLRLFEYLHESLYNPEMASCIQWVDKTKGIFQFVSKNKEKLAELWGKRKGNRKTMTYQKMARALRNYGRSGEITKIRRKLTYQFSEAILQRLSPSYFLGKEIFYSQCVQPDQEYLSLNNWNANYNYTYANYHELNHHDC
# Outline: as §1
# ELF4 = ELF4 (Homo sapiens, UniProt Q99607 1-663); conditions: protein: recombinant; tags: N-terminal GST; dsDNA, one strand shown
# Outline: as §1
# ELK4 = target: T9, ELK4 (Homo sapiens, UniProt P28324-2 1-405); conditions: protein: recombinant; tags: N-terminal GST; dsDNA, one strand shown
# T9 sequence: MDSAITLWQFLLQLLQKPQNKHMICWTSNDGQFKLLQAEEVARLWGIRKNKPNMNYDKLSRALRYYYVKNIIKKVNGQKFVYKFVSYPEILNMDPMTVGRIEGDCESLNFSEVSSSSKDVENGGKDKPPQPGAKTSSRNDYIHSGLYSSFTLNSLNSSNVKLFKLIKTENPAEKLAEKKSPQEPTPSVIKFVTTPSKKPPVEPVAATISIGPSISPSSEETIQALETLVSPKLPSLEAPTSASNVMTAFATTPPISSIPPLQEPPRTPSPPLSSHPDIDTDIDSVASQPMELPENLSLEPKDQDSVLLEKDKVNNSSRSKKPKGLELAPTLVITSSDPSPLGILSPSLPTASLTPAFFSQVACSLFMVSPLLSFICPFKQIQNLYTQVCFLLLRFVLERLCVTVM
# Outline: as §1
# ETV2 = target: T10, ETV2 (Homo sapiens, UniProt O00321 1-342); conditions: protein: recombinant; tags: N-terminal GST; dsDNA, one strand shown
# T10 sequence: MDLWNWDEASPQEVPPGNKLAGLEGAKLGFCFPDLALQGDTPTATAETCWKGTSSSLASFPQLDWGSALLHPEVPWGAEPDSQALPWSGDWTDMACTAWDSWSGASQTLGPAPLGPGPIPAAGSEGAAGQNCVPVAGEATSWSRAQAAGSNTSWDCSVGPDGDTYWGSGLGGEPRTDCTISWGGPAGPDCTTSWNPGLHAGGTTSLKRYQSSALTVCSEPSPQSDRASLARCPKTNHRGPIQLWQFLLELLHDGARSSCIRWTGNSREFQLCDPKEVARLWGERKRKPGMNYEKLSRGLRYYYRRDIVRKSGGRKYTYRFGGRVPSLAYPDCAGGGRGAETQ
# Outline: as §1
# ELF3 = target: T11, ELF3 (Homo sapiens, UniProt P78545 1-371); conditions: protein: recombinant; tags: N-terminal GST; dsDNA, one strand shown
# T11 sequence: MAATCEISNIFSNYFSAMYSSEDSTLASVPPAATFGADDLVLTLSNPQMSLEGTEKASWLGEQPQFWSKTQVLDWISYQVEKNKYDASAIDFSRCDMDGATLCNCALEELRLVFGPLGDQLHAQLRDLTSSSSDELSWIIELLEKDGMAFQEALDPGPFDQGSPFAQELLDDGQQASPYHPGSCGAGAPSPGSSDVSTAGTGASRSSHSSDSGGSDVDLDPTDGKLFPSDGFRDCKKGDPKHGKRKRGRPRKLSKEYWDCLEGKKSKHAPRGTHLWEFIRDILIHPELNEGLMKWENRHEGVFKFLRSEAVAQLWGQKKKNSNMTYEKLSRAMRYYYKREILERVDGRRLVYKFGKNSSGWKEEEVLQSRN
# Outline: as §1
# CRX = CRX (Homo sapiens, UniProt O43186 1-299); conditions: protein: recombinant; tags: N-terminal GST; dsDNA, one strand shown
# Outline: as §1
# ETV1 = ETV1 (Homo sapiens, UniProt P50549 1-477); conditions: protein: recombinant; tags: N-terminal GST; dsDNA, one strand shown
# Outline: as §1
# ETV5, sequence (P41161 whole entry): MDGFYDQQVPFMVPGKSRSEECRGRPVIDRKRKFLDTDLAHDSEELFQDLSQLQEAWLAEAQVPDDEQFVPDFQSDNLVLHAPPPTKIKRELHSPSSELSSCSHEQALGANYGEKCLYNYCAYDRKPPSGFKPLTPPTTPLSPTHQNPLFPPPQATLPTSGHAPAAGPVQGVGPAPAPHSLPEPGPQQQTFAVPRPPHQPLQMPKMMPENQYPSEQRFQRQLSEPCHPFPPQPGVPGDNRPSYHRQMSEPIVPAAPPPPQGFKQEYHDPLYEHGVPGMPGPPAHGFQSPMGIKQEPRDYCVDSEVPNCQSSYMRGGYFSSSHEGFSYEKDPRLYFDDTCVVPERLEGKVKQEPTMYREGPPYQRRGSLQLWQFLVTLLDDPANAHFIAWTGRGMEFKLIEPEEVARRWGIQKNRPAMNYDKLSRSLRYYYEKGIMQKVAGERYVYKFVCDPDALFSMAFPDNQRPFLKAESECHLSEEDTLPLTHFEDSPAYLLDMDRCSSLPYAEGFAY
# HSF1, sequence (Q00613 whole entry): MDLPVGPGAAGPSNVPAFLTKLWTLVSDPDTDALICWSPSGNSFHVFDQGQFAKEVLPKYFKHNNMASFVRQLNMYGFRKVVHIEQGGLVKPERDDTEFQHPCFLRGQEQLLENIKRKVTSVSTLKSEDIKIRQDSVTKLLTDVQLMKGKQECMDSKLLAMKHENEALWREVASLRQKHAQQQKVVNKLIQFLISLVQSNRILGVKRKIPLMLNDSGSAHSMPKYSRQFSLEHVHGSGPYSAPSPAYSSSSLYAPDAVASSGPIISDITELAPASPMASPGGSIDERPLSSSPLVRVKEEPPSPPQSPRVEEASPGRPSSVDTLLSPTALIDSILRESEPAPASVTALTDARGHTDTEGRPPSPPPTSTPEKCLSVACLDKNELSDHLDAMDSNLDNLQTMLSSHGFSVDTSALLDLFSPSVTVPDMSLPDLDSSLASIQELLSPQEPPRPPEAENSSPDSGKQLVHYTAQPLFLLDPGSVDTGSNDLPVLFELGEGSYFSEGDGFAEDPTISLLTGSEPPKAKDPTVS
# CRX, sequence (O43186 whole entry): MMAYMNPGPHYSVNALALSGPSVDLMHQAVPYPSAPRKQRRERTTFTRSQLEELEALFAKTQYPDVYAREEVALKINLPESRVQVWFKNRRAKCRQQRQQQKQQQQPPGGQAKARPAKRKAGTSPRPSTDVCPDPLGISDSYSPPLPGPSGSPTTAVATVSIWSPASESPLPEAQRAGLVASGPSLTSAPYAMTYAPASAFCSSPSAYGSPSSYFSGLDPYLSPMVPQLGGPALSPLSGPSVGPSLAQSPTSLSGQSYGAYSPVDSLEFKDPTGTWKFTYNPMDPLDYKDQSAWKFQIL
# ELF4, sequence (Q99607 whole entry): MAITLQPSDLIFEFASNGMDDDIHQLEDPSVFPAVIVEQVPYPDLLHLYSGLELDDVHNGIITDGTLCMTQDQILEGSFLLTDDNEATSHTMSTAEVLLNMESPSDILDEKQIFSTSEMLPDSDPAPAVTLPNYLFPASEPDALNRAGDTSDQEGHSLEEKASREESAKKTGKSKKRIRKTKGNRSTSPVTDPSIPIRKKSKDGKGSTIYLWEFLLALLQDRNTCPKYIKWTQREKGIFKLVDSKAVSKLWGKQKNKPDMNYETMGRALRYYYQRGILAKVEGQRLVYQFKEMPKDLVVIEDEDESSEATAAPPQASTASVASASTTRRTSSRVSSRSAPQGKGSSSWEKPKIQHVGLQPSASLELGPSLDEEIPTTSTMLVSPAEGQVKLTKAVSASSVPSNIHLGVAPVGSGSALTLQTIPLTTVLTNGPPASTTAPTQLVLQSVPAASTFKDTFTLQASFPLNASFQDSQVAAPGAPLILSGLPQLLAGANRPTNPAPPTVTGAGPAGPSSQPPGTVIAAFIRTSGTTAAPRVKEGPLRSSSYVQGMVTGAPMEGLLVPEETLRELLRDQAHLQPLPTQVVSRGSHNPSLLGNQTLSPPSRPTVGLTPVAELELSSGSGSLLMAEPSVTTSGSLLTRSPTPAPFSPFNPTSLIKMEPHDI
# ETV1, sequence (P50549 whole entry): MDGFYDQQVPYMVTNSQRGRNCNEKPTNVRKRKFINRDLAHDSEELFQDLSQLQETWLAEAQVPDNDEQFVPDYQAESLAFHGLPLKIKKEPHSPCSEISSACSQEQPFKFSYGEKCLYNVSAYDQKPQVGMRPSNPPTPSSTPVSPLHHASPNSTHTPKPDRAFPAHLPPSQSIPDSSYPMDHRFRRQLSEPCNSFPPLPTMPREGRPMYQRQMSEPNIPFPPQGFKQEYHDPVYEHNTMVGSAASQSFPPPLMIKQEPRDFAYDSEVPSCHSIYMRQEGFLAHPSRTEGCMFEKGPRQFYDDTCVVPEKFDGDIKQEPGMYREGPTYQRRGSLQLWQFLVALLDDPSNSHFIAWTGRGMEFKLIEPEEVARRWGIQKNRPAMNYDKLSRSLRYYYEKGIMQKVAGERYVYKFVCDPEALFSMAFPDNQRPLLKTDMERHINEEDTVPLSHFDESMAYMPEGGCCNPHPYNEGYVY
# ELF1, sequence (P32519 whole entry): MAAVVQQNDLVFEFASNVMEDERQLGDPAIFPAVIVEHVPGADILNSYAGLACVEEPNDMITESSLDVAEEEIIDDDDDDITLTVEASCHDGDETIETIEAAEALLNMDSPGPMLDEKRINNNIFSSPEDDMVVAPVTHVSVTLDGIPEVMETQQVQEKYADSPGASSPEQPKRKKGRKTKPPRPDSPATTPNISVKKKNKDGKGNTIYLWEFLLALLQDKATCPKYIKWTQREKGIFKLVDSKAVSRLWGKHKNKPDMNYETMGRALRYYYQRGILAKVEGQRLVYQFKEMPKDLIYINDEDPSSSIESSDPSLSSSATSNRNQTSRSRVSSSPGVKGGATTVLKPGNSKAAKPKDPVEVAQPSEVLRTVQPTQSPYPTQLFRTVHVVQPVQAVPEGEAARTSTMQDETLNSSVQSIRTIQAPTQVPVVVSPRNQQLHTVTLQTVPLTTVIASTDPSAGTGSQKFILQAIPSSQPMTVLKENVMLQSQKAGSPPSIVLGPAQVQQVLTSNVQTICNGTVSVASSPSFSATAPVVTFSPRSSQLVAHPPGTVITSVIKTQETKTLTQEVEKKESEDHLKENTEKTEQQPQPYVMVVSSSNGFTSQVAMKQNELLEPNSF
# SPIB, sequence (Q01892 whole entry): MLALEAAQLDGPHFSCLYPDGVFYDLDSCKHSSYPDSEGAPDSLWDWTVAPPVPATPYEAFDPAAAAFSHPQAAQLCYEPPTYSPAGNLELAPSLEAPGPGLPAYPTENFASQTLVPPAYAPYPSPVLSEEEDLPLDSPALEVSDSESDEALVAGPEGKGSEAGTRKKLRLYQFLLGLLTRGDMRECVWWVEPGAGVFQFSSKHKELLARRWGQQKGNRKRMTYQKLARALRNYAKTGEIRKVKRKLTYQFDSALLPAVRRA
sequence,measurement,setting,value
ACCCTA,binding signal,FLI1,"1.19 fold enrichment (6-mer frequency, TF over GST control)"
same,binding signal,ELK1,"1.36 fold enrichment (6-mer frequency, TF over GST control)"
same,binding signal,GABPA,"1.25 fold enrichment (6-mer frequency, TF over GST control)"
same,binding signal,ERG,"1.18 fold enrichment (6-mer frequency, TF over GST control)"
same,binding signal,ELF1,"1.32 fold enrichment (6-mer frequency, TF over GST control)"
same,binding signal,EHF,"1.09 fold enrichment (6-mer frequency, TF over GST control)"
same,binding signal,SPI1,"1.19 fold enrichment (6-mer frequency, TF over GST control)"
same,binding signal,SPIB,"1.16 fold enrichment (6-mer frequency, TF over GST control)"
same,binding signal,ELK3,"1.29 fold enrichment (6-mer frequency, TF over GST control)"
same,binding signal,FEV,"1.22 fold enrichment (6-mer frequency, TF over GST control)"
same,binding signal,ETV5,"1.21 fold enrichment (6-mer frequency, TF over GST control)"
same,binding signal,HSF1,"1.18 fold enrichment (6-mer frequency, TF over GST control)"
same,binding signal,SPIC,"1.19 fold enrichment (6-mer frequency, TF over GST control)"
same,binding signal,ELF4,"1.26 fold enrichment (6-mer frequency, TF over GST control)"
same,binding signal,ELK4,"1.24 fold enrichment (6-mer frequency, TF over GST control)"
same,binding signal,ETV2,"1.27 fold enrichment (6-mer frequency, TF over GST control)"
same,binding signal,ELF3,"1.23 fold enrichment (6-mer frequency, TF over GST control)"
same,binding signal,CRX,"1.29 fold enrichment (6-mer frequency, TF over GST control)"
same,binding signal,ETV1,"1.45 fold enrichment (6-mer frequency, TF over GST control)"
